This excerpt belongs to a sample that is enriched for hits.
TbPYK inhibitor – blocks Trypanosoma brucei pyruvate kinase; Q57TT1; TbPYK enzyme, Kinase-Glo Plus ATP luminescence, 45 min; Potency, µM (titrated, usually from 76.8 µM), for the others: at the highest dose activity, negative = inhibition, hits mostly inhibitors; 410,000 compounds, 0.12% hits; AID 624173; note: potency is the fitted concentration of half-maximal effect; % is set by controls: 0 for no effect and ±100 for the full control effect; nearly all actives have a fitted effect of over 50% in size
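Enzyme and substrate buffer are dispensed first and compound is pin-transferred. ADP at 130 uM final then starts the reaction, which runs 45 min at room temperature. Detection reagent is added for 10 min before luminescence is imaged.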
CHX counter – affects cycloheximide protein synthesis inhibition readout, counter-screen; max response, %; cell reporter, cycloheximide protein synthesis inhibition counterscreen; 300,000 compounds, 12% hits; in the data active = max response mostly above about 13%, no sharp cut-off; inactive = mostly below about 14%; note: read at 38.3 µM for the half of the compounds with a filed dose; 0% is about no effect
Giardia FBPA inh-1 – blocks Giardia fructose-bisphosphate aldolase activity; purified Giardia FBPA; Potency, µM (series often up to 59.6 µM), inactives show top-dose activity, negative = inhibition, actives largely listed as inhibitors; 290,000 compounds, 0.71% hits; note: potency is the fitted concentration of half-maximal effect; % is set by controls: 0 for no effect and ±100 for the full control effect; nearly all actives have a fitted effect of over 55% in size
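Giardia FBPA (40 nM reagent) was preincubated 10 min at RT with compound (up to 57.5 uM final), then substrate plus GAPDH/TPI/NAD/arsenate coupling system with diaphorase/resazurin was added; resorufin fluorescence (525/598 nm) was read after 20 min.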
RE007 growth inh – less growth of the S. pombe RE007 Vpr strain; Potency, µM (top dose mostly 92.2 µM), without a hit: top-dose activity change, negative = less growth, most hits filed as inhibitors; 360,000 compounds, 0.21% hits; S. pombe RE007 Vpr strain, BacTiter-Glo ATP luminescence, 24 h; active = well fitted falling curve with a large enough effect; inconclusive = small, poorly fitted or top-dose-only effect; inactive = no such curve, though single readings can be large or run the other way; note: potency is the fitted concentration of half-maximal effect; % is set by controls: 0 for no effect and ±100 for the full control effect; nearly all actives have a fitted effect of over 50% in size
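Fission yeast strain RE007, carrying one chromosomally integrated HIV-1 vpr copy, was seeded at OD 0.01 in PMG+AL medium with 23 nL pinned compound. After 24 h at 30 °C and 99% humidity, viability was read by BacTiter-Glo luminescence.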
Shiga toxin inh – blocks Shiga toxin action in Vero cells. Vero cells, Shiga toxin protein synthesis inhibition reporter. inhibition, % at 38.7 µM. 290,000 compounds, 9.2% hits. AID 2315; in the data active = inhibition mostly above about 28%, no sharp cut-off; inactive = mostly below about 43%; note: 0% is about no effect
LmPK inh – inhibitors of Leishmania mexicana pyruvate kinase; Q27686; purified LmPK, Kinase-Glo ATP luminescence, 1 h; Potency, µM (doses to about 57.5 µM), without a hit: top-dose activity change, negative = inhibition, actives largely listed as inhibitors; 290,000 compounds, 0.37% hits; note: potency is the fitted concentration of half-maximal effect; % is set by controls: 0 for no effect and ±100 for the full control effect
Target sequence (Q27686 whole entry, looked up): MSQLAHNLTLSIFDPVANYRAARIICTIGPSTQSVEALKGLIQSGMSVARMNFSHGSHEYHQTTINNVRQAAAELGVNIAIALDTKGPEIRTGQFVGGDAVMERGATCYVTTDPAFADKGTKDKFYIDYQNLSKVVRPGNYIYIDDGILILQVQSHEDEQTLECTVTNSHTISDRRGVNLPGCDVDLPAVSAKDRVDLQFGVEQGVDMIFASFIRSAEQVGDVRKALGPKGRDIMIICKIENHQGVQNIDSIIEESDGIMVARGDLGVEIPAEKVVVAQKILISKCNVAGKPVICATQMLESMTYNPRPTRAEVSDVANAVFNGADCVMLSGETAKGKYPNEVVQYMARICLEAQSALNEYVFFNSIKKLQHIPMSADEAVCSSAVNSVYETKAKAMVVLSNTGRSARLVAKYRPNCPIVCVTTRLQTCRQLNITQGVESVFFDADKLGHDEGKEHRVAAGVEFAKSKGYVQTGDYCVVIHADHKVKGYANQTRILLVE
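In 50 mM imidazole pH 7.2 with 7 mM MgCl2, LmPK (0.1 nM) turned over PEP (0.5 mM) and ADP (0.1 mM) for 1 h at room temperature. Luciferase read-out of ATP.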
Giardia growth – Giardia lamblia growth inhibition; shares compounds with Giardia FBPA inh-1; Giardia lamblia trophozoite growth inhibition; Potency, µM (highest dose often 57.5 µM), for the others: top-dose activity change, negative = inhibition, most hits filed as inhibitors; 1,500 compounds, 5% hits; AID 2785;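 note: potency is the fitted concentration of half-maximal effect; trophozoites exposed to compound for 48 h at 37 °C; % is set by controls: 0 for no effect and ±100 for the full control effect; nearly all actives have a fitted effect of over 70% in size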
Mammalian tox – mammalian cytotoxicity of Giardia aldolase inhibitor hits. mammalian cell viability counter-screen, qHTS. 1,500 compounds, 4% hits. Potency, µM (top dose mostly 57.5 µM), for the others: at the top dose viability change, negative = toxicity, hits mostly inhibitors. shares compounds with Giardia FBPA inh-1. AID 2786;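 note: Chinese hamster ovary cells used as mammalian cytotoxicity surrogate; viability measured as cellular ATP by luminescence; potency is the fitted concentration of half-maximal effect; compound exposure lasted 48 h before reading; % is set by controls: 0 for no effect and ±100 for the full control effect; nearly all actives have a fitted effect of over 60% in size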
Giardia FBPA inh-2 – confirmation of Giardia fructose-bisphosphate aldolase inhibitors; shares compounds with Giardia FBPA inh-1; purified Giardia aldolase enzyme activity, qHTS; Potency, µM (series often up to 57.5 µM), without a hit: top-dose activity change, negative = inhibition, hits mostly inhibitors; 1,500 compounds, 5% hits; AID 2787; note: potency is the fitted concentration of half-maximal effect; % is set by controls: 0 for no effect and ±100 for the full control effect; nearly all actives have a fitted effect of over 45% in size
Rabbit aldolase – rabbit FBP aldolase inhibition by Giardia aldolase hits. shares compounds with Giardia FBPA inh-1. Rabbit muscle FBPA enzyme inhibition, selectivity counter-screen. Potency, µM (series often up to 57.5 µM), without a hit: at the highest dose activity, negative = inhibition, usual class: inhibitors. 1,500 compounds, 4% hits. AID 2794; note: potency is the fitted concentration of half-maximal effect; % is set by controls: 0 for no effect and ±100 for the full control effect; nearly all actives have a fitted effect of over 60% in size
Target sequence (P00883 whole entry, looked up): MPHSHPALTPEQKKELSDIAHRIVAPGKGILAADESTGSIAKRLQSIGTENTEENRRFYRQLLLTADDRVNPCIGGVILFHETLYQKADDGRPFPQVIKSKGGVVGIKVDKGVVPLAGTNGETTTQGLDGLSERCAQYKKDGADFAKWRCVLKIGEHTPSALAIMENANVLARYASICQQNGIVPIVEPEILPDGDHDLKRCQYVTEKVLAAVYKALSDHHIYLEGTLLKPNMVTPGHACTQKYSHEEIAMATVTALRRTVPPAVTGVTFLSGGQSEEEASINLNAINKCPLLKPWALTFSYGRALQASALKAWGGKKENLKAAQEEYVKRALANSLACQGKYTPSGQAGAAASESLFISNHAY
GAPDH coupling – counter-screen for Giardia aldolase inhibitors: GAPDH coupling enzyme; shares compounds with Giardia FBPA inh-1; GAPDH coupling enzyme counterscreen, biochemical, qHTS; Potency, µM (series often up to 57.5 µM), for inactives: top-dose activity change, negative = inhibition, actives largely listed as inhibitors; 1,500 compounds, 6% hits; AID 2795; note: potency is the fitted concentration of half-maximal effect; % is set by controls: 0 for no effect and ±100 for the full control effect; nearly all actives have a fitted effect of over 55% in size
* marks the source's active call; other numbers are inactive results; ? = inconclusive; / = no result shown; [ ] = remark or other dose. Unless noted, calls come from the whole dose curve; as a rule, active = well fitted curve in the direction sought with a large enough effect; inconclusive = small, poorly fitted or top-dose-only effect, or another doubt; inactive = no such curve, though single readings can be large; an effect the other way counts as inactive or inconclusive.

SMILES	TbPYK inhibitor	CHX counter	Giardia FBPA inh-1	RE007 growth inh	Shiga toxin inh	LmPK inh	Giardia growth	Mammalian tox	Giardia FBPA inh-2	Rabbit aldolase	GAPDH coupling
O=c1[nH][nH]c(=S)n1-c1ccccc1C(F)(F)F	/	-1	18µM*	/	10	-9%	?	12%	-8%	-3%	-5%
O=C(O)CSc1nnc(NC(=O)CN2CCOCC2)s1	1%	1	5µM*	-2%	-8	-1%	-5%	0%	3%	11%	11%
CCOc1ccc(C(=S)N2CCN(C)CC2)cc1	?	-1	18µM*	1%	24	-4%	-24%	-8%	-5%	1%	1%
Nn1c(Cc2ccccc2)nc2sc3c(c2c1=O)CCC3	0%	2	-1%	-4%	-19	7%	/	/	/	/	/
CCOC(=O)Cc1csc(NC(=S)NC(=O)c2ccc(F)cc2)n1	-6%	8	7.9µM*	?	-3	-7%	-27%	-4%	12%	7%	9%
CC(=O)Nc1ccc(C(=O)NNC(=O)c2cccs2)cc1	1%	8	5%	-17%	-12	-1%	/	/	/	/	/
O=C(NNC(=O)C12CC3CC(CC(C3)C1)C2)c1ccccn1	-2%	-3	18µM*	?	15	-1%	?	32µM*	6%	0%	-14%
Cc1nn(C)c2c1c(C(F)(F)F)cc(=O)n2C(C)C(=O)NCc1ccccc1 (stereo unspecified)	1%	/	/	/	/	/	/	/	/	/	/
COc1cc2c(cc1OC)CN(C(=O)CN1CCN(S(=O)(=O)c3ccccc3Br)CC1)CC2	0%	17*	16µM*	-5%	69*	1%	3%	-5%	1%	-5%	9%
CC(C(=O)NC1C(=O)N2C(C(=O)O)=C(CSc3nnnn3C)CSC12)n1cc(Cl)cn1 (stereo unspecified)	-6%	-1	18µM*	3%	-6	16%	13%[10.4 µM]	-4%	1%	2%	2%
CCN(CCNCC(O)COCc1ccc(Cl)cc1)c1cccc(C)c1 (stereo unspecified)	-4%	-3	22µM*	-5%	-7	-1%	-8%	-13%	0%	1%	10%
O=[N+]([O-])c1cc(CN2CCN(c3cccc(C(F)(F)F)c3)CC2)c2cccnc2c1O	-6%	-7	16µM*	-8%	-12	2%[11.5 µM]	-17%	-28%	-10%	-19%	-21%
Cc1cc(Cl)ccc1OCc1nc(-c2ccc(-n3cccc3)cc2)no1	-5%	/	/	/	/	/	/	/	/	/	/
O=c1c(O)cccc2cc(O)c(O)c(O)c12	-28%	1	14µM*	?	4	-3%	-16%[38.3 µM]	-18%	10µM*	16µM*	37µM*
O=c1cc(CN2CCN(Cc3ccccc3)CC2)c2ccc(O)c(O)c2o1	6%	-3	18µM*	3%	8	-2%	-28%	-28%	?	?	-24%
CCOC(=O)C1(Cc2ccc(Cl)cc2)CCN(C(=O)CCc2cnccn2)CC1	-2%	-2	0%	-5%	14	2%	/	/	/	/	/
CCCOc1cccc(C2c3c(-c4ccccc4O)n[nH]c3C(=O)N2Cc2ccco2)c1 (stereo unspecified)	1%	/	/	/	/	/	/	/	/	/	/
CCCOc1ccc(/C(O)=C2/C(=O)C(=O)N(CCCn3ccnc3)C2c2ccc(C)o2)cc1 (stereo unspecified)	-3%	-2	-1%	-9%	11	10%	/	/	/	/	/
Cc1cccc(OCc2nn[nH]n2)c1C	2%	-4	14µM*	3%	-10	-4%	26%	-4%	4%	13%	16%
COc1cccc(C(=O)Nc2nc(-c3nnn(-c4ccccc4C(F)(F)F)c3C)ns2)c1	-2%	/	/	/	/	/	/	/	/	/	/
Cc1nc(COC(=O)c2cc(O)c3ccccc3c2O)cs1	?	17	20µM*	-10%	8	-6%	-13%[10.4 µM]	-6%	?	?	?
O=c1cc2c(=O)oc3cc(O)c(O)oc3c2c(O)c1O	-18%	-3	2.8µM*	-3%	-6	-18%	15%[10.4 µM]	21%	-27%	?	-18%
CCCOc1ccc(NC(=O)CC2C(=O)N(c3cccc(OC)c3)C(=O)N2CCc2ccncc2)cc1 (stereo unspecified)	3%	/	/	/	/	/	/	/	/	/	/
O=C(COc1coc(CN2CCN(c3cccc(Cl)c3)CC2)cc1=O)NC1CCCC1	-1%	/	/	-4%	/	/	/	/	/	/	/
O=C(CSC1=Nc2ccccc2C2=NC(Cc3ccccc3)C(=O)N12)Nc1ccccc1F (stereo unspecified)	5%	/	/	/	/	/	/	/	/	/	/
SMILES	TbPYK inhibitor	CHX counter	Giardia FBPA inh-1	RE007 growth inh	Shiga toxin inh	LmPK inh	Giardia growth	Mammalian tox	Giardia FBPA inh-2	Rabbit aldolase	GAPDH coupling
Clc1ccccc1CSc1nc(NCCc2ccccc2)c2ccccc2n1	0%	/	/	/	/	/	/	/	/	/	/
O=C(Cc1ccccc1)Nc1c(C(=O)Nc2ccccc2F)oc2ccccc12	-1%	/	/	/	/	/	/	/	/	/	/
Cc1cccc(N2CCN(C(=O)c3cc4c(=O)[nH]c5ccc(C)cc5c4s3)CC2C)c1 (stereo unspecified)	-11%	/	/	/	/	/	/	/	/	/	/
COc1ccc2c(c1)-c1nc(/N=C/c3cccc(OC)c3O)sc1CC2	-5%	12	1.4µM*	?	34	?	-28%[38.3 µM]	-2%	?	?	?
COc1ccc(OCc2nn[nH]n2)cc1	3%	1	25µM*	3%	19	6%	?	-6%	12%	7%	22%
O=C(c1ccccc1)N1CCN(Cc2ccccc2C(F)(F)F)CC1	-2%	5	20µM*	-7%	39	-3%	35%	3%	2%	3%	13%
CCOc1ccccc1Oc1coc2cc(O)ccc2c1=O	3%	-2	1%	8%	3	-19%	/	/	/	/	/
CC(=O)c1ccc(N=Nc2c(C)[nH]n(-c3ccccc3)c2=O)cc1	1%	-3	7.1µM*	0%	9	-2%	?	-2%	5%	4%	5%
Cc1cccc(NC(=O)CCNS(=O)(=O)c2ccc3[nH]c(=O)oc3c2)c1	-6%	-3	/	-15%	5	-5%	/	/	/	/	/
O=[N+]([O-])c1ccccc1S(=O)(=O)N1CCN(Cc2ccsc2)CC1	-9%	4	20µM*	-19%	42	-1%	-17%	0%	-4%	-1%	3%
Cc1ccc(-n2nc3c(=O)n(C(C)C(=O)NCc4ccc(OC(C)C)cc4)nc(C)c3c2C)cc1 (stereo unspecified)	2%	/	/	/	/	/	/	/	/	/	/
Cn1c(N)c(NC(=S)NC2CCCCC2)c(=O)n(C)c1=O	-3%	/	/	-28%	/	/	/	/	/	/	/

Source: PubChem BioAssay
